Each structure is given as a SMILES string.

From ChEMBL document CHEMBL1961873, “Compounds: GSK PKIS; Assays: Nanosyn kinase panel” (2012) come the findings set out here.

For test [1], the target named is T1, Aurora kinase A (Homo sapiens) (UniProt O14965).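 Note: values are mean percent inhibition.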
T1 sequence (whole entry): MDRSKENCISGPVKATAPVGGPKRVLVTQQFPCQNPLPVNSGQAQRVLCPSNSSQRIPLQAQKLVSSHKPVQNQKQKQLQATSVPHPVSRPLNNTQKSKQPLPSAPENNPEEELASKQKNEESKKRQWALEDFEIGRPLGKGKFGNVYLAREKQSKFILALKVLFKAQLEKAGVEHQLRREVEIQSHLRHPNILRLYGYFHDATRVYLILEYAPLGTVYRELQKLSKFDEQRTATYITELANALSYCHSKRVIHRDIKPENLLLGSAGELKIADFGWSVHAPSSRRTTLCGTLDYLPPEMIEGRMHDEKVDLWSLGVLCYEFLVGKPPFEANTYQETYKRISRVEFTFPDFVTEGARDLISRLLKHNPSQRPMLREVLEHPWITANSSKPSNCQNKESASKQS
As to conditions: at 1 µM.

The target in test [2] is Aurora kinase B (Homo sapiens) (UniProt Q96GD4). The settings on record: at 0.1 µM.
Chain of Aurora kinase B (Homo sapiens) (Q96GD4 whole entry): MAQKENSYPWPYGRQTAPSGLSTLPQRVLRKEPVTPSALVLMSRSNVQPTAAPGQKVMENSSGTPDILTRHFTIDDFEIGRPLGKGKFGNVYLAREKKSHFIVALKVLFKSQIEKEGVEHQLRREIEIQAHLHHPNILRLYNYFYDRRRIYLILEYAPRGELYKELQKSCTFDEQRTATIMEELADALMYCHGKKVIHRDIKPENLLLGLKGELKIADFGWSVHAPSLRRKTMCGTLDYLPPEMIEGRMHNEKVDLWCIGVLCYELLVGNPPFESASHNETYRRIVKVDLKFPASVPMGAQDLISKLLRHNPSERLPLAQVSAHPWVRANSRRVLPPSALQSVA
Test [3] shares this target. The settings on record: at 1 µM.
In test [4] the target is T2, Aurora kinase C (Homo sapiens) (UniProt Q9UQB9).
T2 sequence (whole entry): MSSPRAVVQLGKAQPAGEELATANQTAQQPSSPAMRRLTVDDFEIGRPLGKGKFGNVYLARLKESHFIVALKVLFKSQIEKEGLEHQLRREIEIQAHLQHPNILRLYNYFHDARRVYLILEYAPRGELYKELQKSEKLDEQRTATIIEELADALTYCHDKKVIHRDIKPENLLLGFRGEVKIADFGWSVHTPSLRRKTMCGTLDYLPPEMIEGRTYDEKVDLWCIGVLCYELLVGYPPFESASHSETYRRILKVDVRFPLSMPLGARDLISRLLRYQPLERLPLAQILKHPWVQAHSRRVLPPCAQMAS
The settings on record: at 0.1 µM.

For test [5], the target named is T2, Aurora kinase C (Homo sapiens). The settings on record: at 1 µM.
Test [6] concerns the target Serine/threonine-protein kinase 10 (Homo sapiens) (UniProt O94804). As to conditions: at 0.1 µM.
The target is the same in test [7]. As to conditions: at 1 µM.
Test [8] has as its target T3, Mitogen-activated protein kinase kinase kinase kinase 2 (Homo sapiens) (UniProt Q12851).
T3 sequence (whole entry): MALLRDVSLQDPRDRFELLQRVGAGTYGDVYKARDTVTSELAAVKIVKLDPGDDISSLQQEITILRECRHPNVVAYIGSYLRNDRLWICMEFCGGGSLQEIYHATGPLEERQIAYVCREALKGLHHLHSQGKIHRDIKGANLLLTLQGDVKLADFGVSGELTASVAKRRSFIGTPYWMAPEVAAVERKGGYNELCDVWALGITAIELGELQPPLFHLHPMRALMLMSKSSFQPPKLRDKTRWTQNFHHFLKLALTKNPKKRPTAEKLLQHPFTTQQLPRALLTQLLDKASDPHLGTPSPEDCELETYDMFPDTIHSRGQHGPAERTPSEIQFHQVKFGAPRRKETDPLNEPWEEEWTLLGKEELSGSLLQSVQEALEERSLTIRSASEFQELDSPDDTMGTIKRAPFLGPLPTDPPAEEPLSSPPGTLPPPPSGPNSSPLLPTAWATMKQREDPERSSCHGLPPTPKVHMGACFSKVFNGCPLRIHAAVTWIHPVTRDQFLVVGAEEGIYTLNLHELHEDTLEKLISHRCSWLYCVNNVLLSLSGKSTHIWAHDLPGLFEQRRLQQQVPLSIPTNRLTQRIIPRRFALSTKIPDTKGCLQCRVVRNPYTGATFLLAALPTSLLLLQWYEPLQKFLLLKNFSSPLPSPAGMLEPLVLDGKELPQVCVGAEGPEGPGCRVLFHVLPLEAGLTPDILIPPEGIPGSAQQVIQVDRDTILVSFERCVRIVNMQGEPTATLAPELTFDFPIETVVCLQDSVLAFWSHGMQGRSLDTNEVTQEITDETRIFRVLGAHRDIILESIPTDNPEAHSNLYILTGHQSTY
As to conditions: at 0.1 µM.

The target of test [9] is T3, Mitogen-activated protein kinase kinase kinase kinase 2 (Homo sapiens). As to conditions: at 1 µM.
In test [10] the target is Mitogen-activated protein kinase kinase kinase kinase 4 (Homo sapiens) (UniProt O95819). The settings on record: at 0.1 µM.
Chain of Mitogen-activated protein kinase kinase kinase kinase 4 (Homo sapiens) (O95819 2-1239 limits assumed): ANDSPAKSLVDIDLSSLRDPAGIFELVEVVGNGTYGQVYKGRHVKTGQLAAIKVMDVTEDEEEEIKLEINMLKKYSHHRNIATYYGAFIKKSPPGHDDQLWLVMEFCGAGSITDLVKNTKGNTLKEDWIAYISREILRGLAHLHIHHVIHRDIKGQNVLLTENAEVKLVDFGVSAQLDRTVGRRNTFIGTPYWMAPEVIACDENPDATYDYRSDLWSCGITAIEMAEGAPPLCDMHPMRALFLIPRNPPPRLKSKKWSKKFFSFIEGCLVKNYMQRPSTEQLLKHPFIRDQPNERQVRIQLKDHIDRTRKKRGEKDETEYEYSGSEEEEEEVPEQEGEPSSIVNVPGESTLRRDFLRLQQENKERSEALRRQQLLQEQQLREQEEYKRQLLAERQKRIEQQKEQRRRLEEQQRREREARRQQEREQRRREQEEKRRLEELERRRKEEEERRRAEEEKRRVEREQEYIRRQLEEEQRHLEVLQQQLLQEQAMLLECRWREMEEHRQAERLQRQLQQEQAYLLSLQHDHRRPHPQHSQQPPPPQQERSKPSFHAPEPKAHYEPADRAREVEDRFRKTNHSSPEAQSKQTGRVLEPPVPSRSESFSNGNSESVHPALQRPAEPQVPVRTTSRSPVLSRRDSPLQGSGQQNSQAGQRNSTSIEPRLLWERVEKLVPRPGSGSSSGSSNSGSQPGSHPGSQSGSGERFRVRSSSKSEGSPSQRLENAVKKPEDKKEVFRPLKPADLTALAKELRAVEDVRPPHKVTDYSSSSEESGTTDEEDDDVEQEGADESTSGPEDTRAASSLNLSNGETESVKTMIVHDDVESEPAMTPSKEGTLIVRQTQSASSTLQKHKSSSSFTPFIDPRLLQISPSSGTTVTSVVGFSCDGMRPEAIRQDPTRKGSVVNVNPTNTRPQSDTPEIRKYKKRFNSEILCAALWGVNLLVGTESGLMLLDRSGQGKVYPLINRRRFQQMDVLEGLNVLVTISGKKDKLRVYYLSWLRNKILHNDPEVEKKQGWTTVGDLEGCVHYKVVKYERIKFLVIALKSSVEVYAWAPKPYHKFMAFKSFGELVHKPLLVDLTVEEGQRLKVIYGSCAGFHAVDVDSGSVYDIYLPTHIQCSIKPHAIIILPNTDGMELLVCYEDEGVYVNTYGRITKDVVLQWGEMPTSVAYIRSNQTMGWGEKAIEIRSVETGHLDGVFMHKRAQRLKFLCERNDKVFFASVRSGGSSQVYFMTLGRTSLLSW
The target is the same in test [11]. As to conditions: at 1 µM.
Test [12] addresses Dual specificity mitogen-activated protein kinase kinase 1 (Homo sapiens) (UniProt Q02750). As to conditions: at 0.1 µM.
Test [13] has the same target. As to conditions: at 1 µM.
For test [14], the target named is Misshapen-like kinase 1 (Homo sapiens) (UniProt Q8N4C8). As to conditions: at 0.1 µM.
Chain of Misshapen-like kinase 1 (Homo sapiens) (Q8N4C8 whole entry, looked up): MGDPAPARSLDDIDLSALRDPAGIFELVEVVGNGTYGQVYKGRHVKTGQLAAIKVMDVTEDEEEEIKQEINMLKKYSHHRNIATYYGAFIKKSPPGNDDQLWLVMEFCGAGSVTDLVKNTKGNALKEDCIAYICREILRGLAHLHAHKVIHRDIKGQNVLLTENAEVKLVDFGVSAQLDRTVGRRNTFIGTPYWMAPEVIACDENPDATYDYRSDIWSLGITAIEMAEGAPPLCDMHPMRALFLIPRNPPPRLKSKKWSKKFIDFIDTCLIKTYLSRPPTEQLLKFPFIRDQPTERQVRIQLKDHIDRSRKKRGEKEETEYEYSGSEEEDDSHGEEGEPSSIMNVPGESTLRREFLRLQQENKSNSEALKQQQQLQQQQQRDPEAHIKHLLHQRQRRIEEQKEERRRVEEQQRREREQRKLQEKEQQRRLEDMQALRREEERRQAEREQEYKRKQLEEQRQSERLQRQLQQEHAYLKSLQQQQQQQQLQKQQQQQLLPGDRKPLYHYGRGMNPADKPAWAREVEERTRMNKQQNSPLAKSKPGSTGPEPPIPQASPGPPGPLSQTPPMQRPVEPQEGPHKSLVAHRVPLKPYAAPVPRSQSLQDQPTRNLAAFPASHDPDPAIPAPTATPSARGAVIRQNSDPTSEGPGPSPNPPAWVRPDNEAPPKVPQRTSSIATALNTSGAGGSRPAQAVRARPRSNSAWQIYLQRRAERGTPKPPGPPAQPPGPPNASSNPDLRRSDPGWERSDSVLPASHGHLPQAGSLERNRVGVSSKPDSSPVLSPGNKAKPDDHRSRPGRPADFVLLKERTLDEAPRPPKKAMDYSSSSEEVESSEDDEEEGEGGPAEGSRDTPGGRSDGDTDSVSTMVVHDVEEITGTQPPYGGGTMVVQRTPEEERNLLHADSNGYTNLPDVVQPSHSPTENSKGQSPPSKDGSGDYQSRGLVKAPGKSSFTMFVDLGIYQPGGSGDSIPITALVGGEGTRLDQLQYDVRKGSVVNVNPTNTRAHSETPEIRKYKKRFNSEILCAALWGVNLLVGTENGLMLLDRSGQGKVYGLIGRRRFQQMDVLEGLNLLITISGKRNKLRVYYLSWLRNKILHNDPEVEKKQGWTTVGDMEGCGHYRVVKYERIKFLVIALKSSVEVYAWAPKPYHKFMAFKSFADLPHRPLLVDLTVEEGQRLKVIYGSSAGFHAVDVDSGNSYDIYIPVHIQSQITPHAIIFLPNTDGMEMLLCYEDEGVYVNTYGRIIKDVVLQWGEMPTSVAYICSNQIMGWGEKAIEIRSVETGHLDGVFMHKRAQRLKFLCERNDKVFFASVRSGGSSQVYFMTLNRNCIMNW
Test [15] shares this target. As to conditions: at 1 µM.
For test [16], the target named is T4, Serine/threonine-protein kinase 4 (Homo sapiens) (UniProt Q13043).
T4 sequence (whole entry): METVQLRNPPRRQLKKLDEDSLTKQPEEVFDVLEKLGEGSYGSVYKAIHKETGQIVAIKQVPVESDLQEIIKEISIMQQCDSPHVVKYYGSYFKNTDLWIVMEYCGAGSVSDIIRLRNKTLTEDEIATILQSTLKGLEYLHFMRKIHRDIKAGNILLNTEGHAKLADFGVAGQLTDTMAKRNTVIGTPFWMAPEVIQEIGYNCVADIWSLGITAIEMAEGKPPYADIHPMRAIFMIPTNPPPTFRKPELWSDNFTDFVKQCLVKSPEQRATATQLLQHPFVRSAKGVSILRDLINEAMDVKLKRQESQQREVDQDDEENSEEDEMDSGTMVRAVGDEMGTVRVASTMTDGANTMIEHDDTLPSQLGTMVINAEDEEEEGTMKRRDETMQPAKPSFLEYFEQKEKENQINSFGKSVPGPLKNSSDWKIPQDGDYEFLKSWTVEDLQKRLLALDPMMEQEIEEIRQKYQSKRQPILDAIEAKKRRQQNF
The settings on record: at 0.1 µM.

The target in test [17] is T4, Serine/threonine-protein kinase 4 (Homo sapiens). The settings on record: at 1 µM.
Test [18] has as its target T5, Serine/threonine-protein kinase 3 (Homo sapiens) (UniProt Q13188).
T5 sequence (whole entry): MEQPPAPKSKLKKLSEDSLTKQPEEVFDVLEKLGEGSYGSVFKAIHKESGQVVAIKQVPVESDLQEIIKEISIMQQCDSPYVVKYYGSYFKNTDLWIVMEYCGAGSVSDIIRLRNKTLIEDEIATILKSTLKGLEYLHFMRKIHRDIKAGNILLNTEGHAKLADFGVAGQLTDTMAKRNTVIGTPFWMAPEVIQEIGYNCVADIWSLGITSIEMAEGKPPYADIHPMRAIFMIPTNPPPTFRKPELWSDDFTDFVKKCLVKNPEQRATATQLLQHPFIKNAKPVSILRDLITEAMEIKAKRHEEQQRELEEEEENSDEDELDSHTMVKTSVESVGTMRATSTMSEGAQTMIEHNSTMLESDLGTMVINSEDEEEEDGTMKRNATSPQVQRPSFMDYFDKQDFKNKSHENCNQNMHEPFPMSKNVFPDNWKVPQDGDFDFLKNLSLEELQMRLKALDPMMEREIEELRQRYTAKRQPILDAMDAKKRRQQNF
As to conditions: at 0.1 µM.

For test [19], the target named is T5, Serine/threonine-protein kinase 3 (Homo sapiens). As to conditions: at 1 µM.
For test [20], the target named is Serine/threonine-protein kinase 26 (Homo sapiens) (UniProt Q9P289). As to conditions: at 0.1 µM.
Chain of Serine/threonine-protein kinase 26 (Homo sapiens) (Q9P289 2-416 limits assumed): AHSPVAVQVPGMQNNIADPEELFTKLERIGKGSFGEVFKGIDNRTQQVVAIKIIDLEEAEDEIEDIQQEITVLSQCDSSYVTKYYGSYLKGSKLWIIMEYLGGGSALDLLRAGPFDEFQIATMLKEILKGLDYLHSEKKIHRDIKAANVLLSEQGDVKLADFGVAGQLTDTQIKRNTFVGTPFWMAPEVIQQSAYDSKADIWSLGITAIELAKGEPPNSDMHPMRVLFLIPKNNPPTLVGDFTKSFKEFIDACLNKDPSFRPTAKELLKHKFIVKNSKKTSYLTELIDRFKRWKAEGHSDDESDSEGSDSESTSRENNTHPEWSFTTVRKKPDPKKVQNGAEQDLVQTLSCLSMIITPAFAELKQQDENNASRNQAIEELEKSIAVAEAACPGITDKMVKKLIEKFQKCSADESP

Chain of Serine/threonine-protein kinase 10 (Homo sapiens) (O94804 whole entry, looked up): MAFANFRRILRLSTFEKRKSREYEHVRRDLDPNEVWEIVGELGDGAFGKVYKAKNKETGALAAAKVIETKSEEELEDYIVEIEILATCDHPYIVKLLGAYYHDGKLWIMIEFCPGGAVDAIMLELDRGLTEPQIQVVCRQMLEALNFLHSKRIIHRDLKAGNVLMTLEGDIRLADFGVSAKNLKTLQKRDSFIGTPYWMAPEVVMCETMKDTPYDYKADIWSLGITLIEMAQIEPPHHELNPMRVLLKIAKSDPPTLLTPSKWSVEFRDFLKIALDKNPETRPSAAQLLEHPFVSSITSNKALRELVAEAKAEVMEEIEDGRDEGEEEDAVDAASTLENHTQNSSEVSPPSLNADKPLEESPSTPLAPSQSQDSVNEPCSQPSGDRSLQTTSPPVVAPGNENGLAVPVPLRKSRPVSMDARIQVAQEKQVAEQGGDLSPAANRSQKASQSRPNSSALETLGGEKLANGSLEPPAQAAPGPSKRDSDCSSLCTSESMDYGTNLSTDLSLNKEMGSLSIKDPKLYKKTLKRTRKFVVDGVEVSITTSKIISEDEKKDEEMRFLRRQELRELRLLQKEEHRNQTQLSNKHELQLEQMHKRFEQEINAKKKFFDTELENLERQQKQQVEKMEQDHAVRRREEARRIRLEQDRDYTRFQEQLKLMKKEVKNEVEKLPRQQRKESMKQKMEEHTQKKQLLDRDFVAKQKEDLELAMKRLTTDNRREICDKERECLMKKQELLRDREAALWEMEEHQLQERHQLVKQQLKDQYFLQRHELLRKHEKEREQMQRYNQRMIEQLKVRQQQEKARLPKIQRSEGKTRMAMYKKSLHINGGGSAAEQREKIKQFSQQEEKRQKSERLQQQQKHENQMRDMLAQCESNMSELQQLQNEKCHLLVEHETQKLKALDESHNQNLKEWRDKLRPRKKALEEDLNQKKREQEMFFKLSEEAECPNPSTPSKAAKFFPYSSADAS
Chain of Dual specificity mitogen-activated protein kinase kinase 1 (Homo sapiens) (Q02750 whole entry): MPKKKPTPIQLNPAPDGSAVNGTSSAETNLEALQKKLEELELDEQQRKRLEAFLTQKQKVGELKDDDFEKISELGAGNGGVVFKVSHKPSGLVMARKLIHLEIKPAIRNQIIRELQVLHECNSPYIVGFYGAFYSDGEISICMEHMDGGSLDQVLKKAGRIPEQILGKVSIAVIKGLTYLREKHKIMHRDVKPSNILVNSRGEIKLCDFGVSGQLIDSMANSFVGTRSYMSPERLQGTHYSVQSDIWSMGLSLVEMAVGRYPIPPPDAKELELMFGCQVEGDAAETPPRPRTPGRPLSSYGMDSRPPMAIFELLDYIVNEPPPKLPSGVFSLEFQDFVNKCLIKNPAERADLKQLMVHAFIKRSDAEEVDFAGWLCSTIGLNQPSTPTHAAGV

What is called inhibition is the relative decrease from the control value, in per cent. With `CS(=O)(=O)Nc1cccc(-c2ccc3c(NC(=O)C4CC4)n[nH]c3c2)c1`, the inhibition in [1] is 12.4%; in [2] it was 1.84%; in test [3], 3.58%; in test [4], 1.43%; in test [5], 15.6%; in test [6], 3.13%. The inhibition in test [7] was 10.2%; in test [8] it was 1.94%; in test [9], 2.98%; in test [10] it was 2.8%; in [11], 6.35%; in test [12], 0.37%. The inhibition in test [13] is 0.96%; in test [14], 1.34%; in test [15], 6.69%; in test [16], 3.33%; in test [17], 4.09%; in test [18], 3.45%. Moreover, the inhibition is 4.09% in test [19] and -3.32% in [20].
Take `Cc1cc(Cl)cc2c1NC(=O)C2=NNc1ccc(S(N)(=O)=O)cc1`: the inhibition was 4.36% in test [1]; 4.55% in test [2]; 6.64% in test [3]; 2.52% in test [4]; -3.99% in [5]; 1.5% in test [6]. Besides, the inhibition in test [7] was 7.34%; in [8], 1%; in test [9] it was 0.54%; in [10], 12.7%; in [11], 56.5%; in test [12] it was 3.39%. Also, the inhibition came to 2.09% in test [13]; 10% in test [14]; 42.5% in test [15]; 4.01% in test [16]; 7.11% in test [17]; 3.69% in [18]. The inhibition is 6.48% in test [19] and 0.59% in test [20].
On to `Nc1nccc(-c2c(-c3ccc(F)cc3)nn3cc(C(F)(F)F)ccc23)n1`, for which the inhibition in test [1] is 1.39%; in test [2], 1.38%; in test [3] it was 0.7%; in [4] it was 1.04%; in test [5], 0.73%; in test [6] it was -0.92%. The inhibition in test [7] is 3.24%; in test [8], 2.23%; in test [9] it was 1.52%; in test [10], -0.02%; in test [11], 2.37%; in [12] it was 1.8%. The inhibition is 0.93% in [13]; 1.74% in test [14]; 1.52% in test [15]; 0.23% in test [16]; -0.05% in test [17]; -0.79% in test [18]. The inhibition is -0.81% in test [19] and 0.43% in [20].
As to `CN(C)c1cc2c(Nc3ccc4c(cnn4Cc4ccccc4)c3)ncnc2cn1`, the inhibition in test [1] was 12.8%; in [2] it was -0.85%; in test [3], 8.49%; in [4], 2.76%; in [5] it was 27.6%; in test [6], 6.27%. Also, the inhibition in test [7] turned out to be 13.9%; in test [8], 0.85%; in test [9], 0.49%; in test [10], 2.93%; in test [11], 6.51%; in test [12], 3.44%. Moreover, the inhibition in test [13] was 2.77%; in test [14], 3.28%; in test [15], 4.78%; in test [16], 3.03%; in test [17], 1.68%; in test [18], 4.54%. Besides, the figures for the inhibition in [19] and in test [20] were 2.67% and -1.9%, respectively.
Take `Cc1nc(-c2ccccc2)n2nc(NCCCN3CCOCC3)ncc12`: the inhibition in test [1] worked out at 5.63%; in test [2], 1.82%; in test [3], 8.37%; in test [4] it was 1.43%; in test [5], 12.1%; in [6], 4.62%. For the same molecule, the inhibition in [7] worked out at 7.49%; in test [8], 2.45%; in test [9], 2.48%; in test [10] it was 1.62%; in test [11] it was 5.45%; in test [12], 2.79%. Moreover, the inhibition in test [13] stood at 4.46%; in test [14], 4.74%; in [15], 5.12%; in test [16], 1.32%; in test [17], 4%; in [18] it was 2.92%. Moreover, in test [19], the inhibition is 4.68%.
On to `CC(C)c1ccc(Nc2nccc(-c3cnn4ncccc34)n2)cc1`, for which the inhibition was determined as 65.8% in [1]; 7.65% in test [2]; 43.1% in test [3]; 5.11% in [4]; 74.6% in [5]; 3.13% in [6]. Besides, the inhibition in test [7] is 8.29%; in [8], 1.97%; in [9], 23.4%; in test [10] it was 4.8%; in test [11] it was 18.7%; in test [12], 2.79%. Also, the inhibition in [13] was determined as 9.57%; in test [14], 3.97%; in test [15], 14.6%; in test [16], 4.71%; in [17], 20.1%; in [18] it was 5.07%. The inhibition in test [19] worked out at 18.6%; in test [20], 0.23%.
Turning to `NS(=O)(=O)c1ccc(-c2cc3ccncc3cc2OCc2ccccc2)cc1`, the inhibition is 7.25% in test [1]; 2.9% in [2]; 4.42% in test [3]; -0.1% in test [4]; -6.92% in [5]; 3.53% in [6]. Also, the inhibition in test [7] is 9.35%; in test [8], -0.94%; in test [9], 2.03%; in test [10], 5.89%; in test [11] it was 6.71%; in [12], 4.49%. Besides, the inhibition worked out at 3.72% in test [13]; 2.78% in test [14]; 5.92% in test [15]; 5.08% in test [16]; 7.76% in test [17]; 5.7% in test [18]. Moreover, the inhibition was 5.97% in test [19] and 0.92% in test [20].
